Bioassay records (PubChem)
BAZ2B inh: qHTS Assay for Inhibitors of BAZ2B; Bromodomain adjacent to zinc finger domain protein 2B (Homo sapiens), Q9UIF8; AlphaScreen BAZ2B-H3K14Ac peptide displacement; Potency, µM (top dose mostly 114 µM), inactives show top-dose activity change, negative = inhibition, hits mostly inhibitors; hit rate 4.4% among 360,000; also: potency is read from the fitted curve at half-maximal effect; % is scaled to controls: 0 for no effect and ±100 for the full control effect; nearly all actives have a fitted effect of over 60% in size
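In this displacement format the biotinylated H3(5-23) peptide acetylated at Lys14 serves as ligand at 50 nM, with BAZ2B at 50 nM in PBS pH 7.4 containing 0.01% Tween-20. Donor and acceptor beads are 10 ug/mL final.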
Six1-Eya2 inh: qHTS Assay for Inhibitors of the Six1/Eya2 Interaction. activity change, % (concentration not given with the values). hit rate 0.56% among 360,000. AID 651725, 2012. AlphaScreen GST-Six1/His-Eya2 binding, biochemical; stronger effect = lower value; in the data active = activity change below about -65%; inconclusive = mostly about -30% to -63%; also: % is scaled to controls: 0 for no effect and ±100 for the full control effect
Target sequence (O00167 whole entry, looked up): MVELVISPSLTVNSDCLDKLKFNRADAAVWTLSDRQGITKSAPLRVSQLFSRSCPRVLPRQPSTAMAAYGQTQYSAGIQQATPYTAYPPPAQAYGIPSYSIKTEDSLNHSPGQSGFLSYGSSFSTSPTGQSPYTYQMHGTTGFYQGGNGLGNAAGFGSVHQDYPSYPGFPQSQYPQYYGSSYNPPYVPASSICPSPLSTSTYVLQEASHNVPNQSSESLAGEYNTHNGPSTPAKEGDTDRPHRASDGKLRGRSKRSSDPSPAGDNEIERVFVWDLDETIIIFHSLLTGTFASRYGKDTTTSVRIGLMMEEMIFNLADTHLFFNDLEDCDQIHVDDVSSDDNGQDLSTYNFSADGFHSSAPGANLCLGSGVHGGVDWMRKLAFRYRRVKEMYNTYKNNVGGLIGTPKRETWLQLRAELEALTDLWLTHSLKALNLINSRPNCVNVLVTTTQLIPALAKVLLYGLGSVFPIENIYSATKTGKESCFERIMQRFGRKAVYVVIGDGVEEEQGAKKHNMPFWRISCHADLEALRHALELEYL
Target sequence (Q15475 whole entry, looked up): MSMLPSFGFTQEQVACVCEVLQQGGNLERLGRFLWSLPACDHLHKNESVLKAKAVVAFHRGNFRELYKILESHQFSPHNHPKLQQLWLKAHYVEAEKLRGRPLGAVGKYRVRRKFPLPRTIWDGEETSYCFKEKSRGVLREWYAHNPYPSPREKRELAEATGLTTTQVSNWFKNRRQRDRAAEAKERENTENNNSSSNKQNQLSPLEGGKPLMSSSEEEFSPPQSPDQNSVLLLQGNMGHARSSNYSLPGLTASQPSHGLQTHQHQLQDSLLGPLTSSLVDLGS
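Six1/Eya2 binding was read as AlphaScreen signal after compounds were pinned into GST-Six1 plus His-tagged Eya2 (5X stock 250/500 nM) in pH 8.0 Tris/NaCl/TCEP buffer, beads added, then incubated 1 h, 37 C, dark.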
JMJD2A Tudor: qHTS Assay for Inhibitors of JMJD2A-Tudor Domain; Lysine-specific demethylase 4A (Homo sapiens), O75164; AlphaScreen JMJD2A-Tudor / H3K4me3 peptide binding; Potency, µM (highest dose often 114 µM), for the others: top-dose activity change, negative = inhibition, actives largely listed as inhibitors; hit rate 4.4% among 390,000; also: potency is read from the fitted curve at half-maximal effect; % is scaled to controls: 0 for no effect and ±100 for the full control effect; nearly all actives have a fitted effect of over 50% in size
HP1b chromo inh: HTS for Inhibitors of HP1-beta Chromodomain Interactions with Methylated Histone Tails; Chromobox protein homolog 1 (Homo sapiens), P83916; AlphaScreen HP1-beta / biotin-H3K9me3 peptide binding; Potency, µM (top dose mostly 114 µM), inactives show at the highest dose activity change, negative = inhibition, most hits filed as inhibitors; hit rate 0.56% among 390,000; AID 540317, 2011; also: potency is read from the fitted curve at half-maximal effect; nearly all actives have a fitted effect of over 70% in size
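AlphaScreen: HP1-beta (50 nM) preformed 30 min with biotin-H3(1-18)K9me3 peptide (50 nM) in PBS pH 7.4, 0.01% Tween-20. Compound added for 30 min at RT, then streptavidin donor/nickel chelate acceptor beads (10 ug/mL) for 30 min.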
G9a block: qHTS Assay for Inhibitors of Histone Lysine Methyltransferase G9a; Histone-lysine N-methyltransferase EHMT2 (Homo sapiens), Q96KQ7; G9a H3K9 monomethylation, AlphaScreen, 2 h; Potency, µM (titrated, usually from 102 µM), without a hit: top-dose activity, negative = inhibition, hits mostly inhibitors; hit rate 8.8% among 350,000; AID 504332, 2011; also: potency is read from the fitted curve at half-maximal effect; % is scaled to controls: 0 for no effect and ±100 for the full control effect; nearly all actives have a fitted effect of over 75% in size
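G9a (20 nM) was preincubated 15 min with compound, then reacted 2 h at room temperature with 500 nM biotin-H3K9 peptide and 20 µM SAM. Monomethyl-H3K9 detected by AlphaScreen using anti-H3K9me1 antibody.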
CtBP-E1A inh: qHTS Assay for Inhibitors of the CtBP/E1A Interaction; AlphaScreen GST-E1A/His-CtBP binding, 1536-well; stronger effect = lower value; activity change, % (test concentration not listed); hit rate 0.49% among 340,000; in the data active = activity change below about -65%; inconclusive = mostly about -30% to -63%; also: % is scaled to controls: 0 for no effect and ±100 for the full control effect
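Steps: dispense buffer (Tris pH 8.0, NaCl 300 mM, TCEP 1 mM, BSA, Tween 20); add 5X protein mix (GST-E1A, His-CtBP, 125 nM each); pin 23 nL compound; 2 h at 37 °C, dark; add 5X beads (50 ug/mL); 1 h; read.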
Numbers without * were called inactive; ? = inconclusive; / = no result shown; [ ] = remark or other dose. In the library only some 10% were active in any assay of this set; here they are far more common. Unless noted, calls follow the shape of the dose curve; as a rule, active = well fitted inhibition curve with a large enough effect; inconclusive = small, poorly fitted or top-dose-only effect; inactive = no such curve, though single readings can be large or run the other way.

SMILES	BAZ2B inh	Six1-Eya2 inh	JMJD2A Tudor	HP1b chromo inh	G9a block	CtBP-E1A inh
CCOC(=O)c1ccc(-n2c(CN3CCN(CC)CC3)nc3ccc([N+](=O)[O-])cc3c2=O)cc1	/	7.7	-15.4%	34.5%	56.2µM*	0.0
C#CCOCCOCCOCCNc1nc(N2CCN(C(=O)CCCCCCCCCCNC(=O)[C@H]([C@@H](C)CC)n3cc(CCCCN=C(N)N)nn3)CC2)nc(N2CCN(C(=O)CCCCCCCCCCNC(=O)[C@@H]([C@H](C)O)n3cc(C)nn3)CC2)n1	?	-26.1	56.2µM*	?	11.8%[2.33 µM]	-3.5
c1cncc(CNC2CCCc3ccccc32)c1 (configuration not stated)	3.5%	3.5	?	23.2%	44.7µM*	-0.5
COc1cc(C=NNc2ccccc2[N+](=O)[O-])cc(OC)c1OC	/	-4.8	/	/	/	-16.1
Cc1c(P(=S)(c2ccccc2)c2ccccc2)c2ccccc2n1C(=O)NCc1ccccc1	/	/	-18.4%	/	/	/
Nc1ccccc1SC/C=C/CSc1ccccc1N	-21.7%	-11.9	-17.6%	25.7%	11.2µM*	7.2
COc1ccc(Nc2cc(C)nc3nc(C)nn23)cc1Cl	14.8%	-18.0	-4.2%	52.2%	89.1µM*	-11.4
Cc1cc(C)c(S(=O)(=O)/N=C2\C=C(Nc3ccc(C(=O)O)cc3)C(=O)c3ccccc32)c(C)c1	8.91µM*	?	31.6µM*	?	10µM*	-71.6*
Cc1cc(=O)n2[nH]c(SCc3ccccc3)nc2n1	2.0%	-0.4	18.9%	25.8%	13.0%	2.1
CC(C)CC(=O)NCC1(N(C)C)CCCCC1	0.3%	/	-16.2%	31.5%	8.5%[59 µM]	/
COc1ccc(-c2nc(SCC(=O)NC3CCCC3)c(-c3ccc(OC)cc3)[nH]2)cc1	?	-12.6	?	-15.6%	50.1µM*	-3.6
c1ccc(N2CCN(c3nc(NCc4ccco4)c4ccccc4n3)CC2)cc1	44.7µM*	-21.6	50.1µM*	-38.3%	44.7µM*	-13.8
COc1ccc(-c2csc(NC(=O)c3ccccc3NS(=O)(=O)c3ccc(C)cc3)n2)cc1	35.5µM*	-11.5	?	?	?	-13.1
O=C1c2ccccc2C(=O)N1CC#CCN1CCN(C(c2ccccc2)c2ccccc2)CC1	50.1µM*	-9.7	?	-6.2%	?	-4.9
Clc1cc(Cl)cc(CN2CCSCC2)c1	-3.5%	4.3	-1.7%	39.7%	/	/
CN1CCN(c2nc(-c3cc4ccccc4o3)cs2)CC1	?	4.9	-5.0%	33.6%	?	8.0
O=C(O)/C=C/c1ccc(S(=O)(=O)Nc2ccc(OCc3ccccc3)cc2)cc1	-28.1%	-8.7	-10.9%	27.0%	16.7%[59 µM]	/
O=C(NNC(=S)NCc1ccco1)c1ccccc1Br	2.3%	-0.1	-9.3%	41.8%	54.9%	1.3
O=C(C1CCCN(Cc2ccc3c(c2)OCO3)C1)N1CCCC1 (configuration not stated)	56.2µM*	9.9	39.8µM*	?	10µM*	4.8
CCN1C(=O)/C(=C\c2nc3ccccc3c(=O)n2-c2ccccc2)c2ccccc21	50.1µM*	0.2	44.7µM*	-15.9%	?	-6.5
Cc1cccc(CC(=O)NCc2nc3cccnc3n2Cc2ccc(F)cc2)c1	2.6%	/	-6.8%	10.8%[57 µM]	9.6%[59 µM]	/
O=C(CCCN1C(=O)/C(=C/c2ccccc2)SC1=S)N1CCOCC1	39.8µM*	-2.9	-35.9%	?	79.4µM*	23.6
Cc1ccc(S(=O)(=O)c2cn(CC(=O)Nc3ccc4c(c3)OCO4)c3ccccc3c2=O)cc1C	-15.7%	/	-14.9%	-5.6%	?	/
O=C1c2cccc([N+](=O)[O-])c2C(=O)N1C1CCCCC1	-13.0%	-6.4	-30.8%	3.9%	/	2.8
Cc1ccc2c(c1)Cc1c(nc(-c3ccc(F)cc3)nc1SCC(=O)N1CCCCC1)O2	-4.2%	/	-11.9%	34.5%	0.3%[59 µM]	/
SMILES	BAZ2B inh	Six1-Eya2 inh	JMJD2A Tudor	HP1b chromo inh	G9a block	CtBP-E1A inh
COc1ccccc1NC(=O)CSCc1cc(=O)n2c(C)csc2n1	-24.4%	8.7	-10.8%	42.5%	5.2%	1.6
O=C(Nc1c(-c2ccccc2)nc2ccccn12)c1ccc(Br)cc1	3.0%	/	-18.8%	8.0%	-3.0%[59 µM]	/
CCN(CC(=O)Nc1cccc(C(C)=O)c1)S(=O)(=O)c1ccc(OC)cc1	9.6%	4.6	-7.2%	16.2%	-11.8%[59 µM]	-2.0
COc1cccc(CNC2CCCc3ccccc32)c1OC (configuration not stated)	?	-2.4	79.4µM*	?	39.8µM*	5.8
CN1CCc2c(n(CC(O)CN3C(=O)c4ccccc4S3(=O)=O)c3ccccc23)C1=O (configuration not stated)	-5.1%	-0.3	-29.7%	16.2%	-27.3%[59 µM]	-4.5
CCc1ccc(CNC(=O)c2ccc3c(c2)c(C)c(C)n3Cc2ccccc2)cc1	?	/	?	22.3%	-24.3%[59 µM]	/
Cn1c(N)c(C(=O)COC(=O)CSc2ccc3ccccc3c2)c(=O)n(C)c1=O	-2.2%	2.5	-13.0%	17.2%	-32.2%[59 µM]	-15.1
C#CCOCCOCCOCCNc1nc(N2CCN(C(=O)CCCCCCCCCCNC(=O)[C@@H](CCC(=O)O)n3cc(CCCCCN)nn3)CC2)nc(N2CCN(C(=O)CCCCCCCCCCNC(=O)[C@H](CO)n3cc(CCCCCN)nn3)CC2)n1	-37.8%	-3.7	?	-12.5%	-6.5%[2.33 µM]	-0.6
O=[N+]([O-])c1cccc(NC(=S)NCc2ccncc2)c1	-13.7%	-4.3	-23.8%	-4.1%	35.5µM*	5.1
COC(=O)[C@@]1(Cc2ccc(F)cc2)[C@H]2c3cc(C(=O)N4CCCC4)n(CCc4c[nH]c5ccc(OC)cc45)c3C[C@H]2CN1C(=O)c1ccccc1	?	/	/	/	39.8µM*	/
O=S(=O)(Nc1ccc(Cl)cc1NS(=O)(=O)c1ccccc1)c1ccccc1	/	-8.9	-26.2%	0.5%[57 µM]	/	-13.1
S=c1[nH]ccn1-c1c(Cl)cccc1Cl	-11.8%	-3.8	1.8%	25.4%[57 µM]	10µM*	-2.7
O=C(O)c1ccc(/C=C2\CCCc3c2nc2ccccc2c3C(=O)O)cc1	-10.7%	-10.2	-5.5%	22.6%	?	-2.2
COc1ccc(N/C=C(\C#N)c2ccc(OCCCF)cc2)cc1	?	-26.4	?	-11.9%	-11.7%[12.7 µM]	-9.4
Cc1ccc(C(C(=O)NC(C)(C)C)N(CC2CCCO2)C(=O)Cn2nnc(-c3ccc(C)o3)n2)cc1 (configuration not stated)	-9.9%	-2.3	-21.2%	-1.0%	44.7µM*	-0.9
COc1c(O)ccc(/C=C(\C#N)c2nc3ccccc3[nH]2)c1[N+](=O)[O-]	39.8µM*	-10.9	?	?	7.94µM*	3.6
CCOC(=O)c1c(C)oc2nc(C)nc(NCc3cccc(Cl)c3)c12	-7.2%[57.1 µM]	/	44.7%	56.9%	-0.4%[59 µM]	/
Cc1ccc(NC(=O)/C(=C\c2ccc([N+](=O)[O-])cc2)NC(=O)c2ccccc2)cc1	1.4%	-2.7	7.7%	25.8%	-11.9%[0.0925 µM]	2.2
O=C(CN1CCCC1)Nc1nc(-c2ccc3c(c2)CCN3C(=O)c2ccccc2F)cs1	-27.9%	-28.9	?	-5.7%	?	-12.9
O=C(Nc1cccc(OCc2cc(=O)n3ccccc3n2)c1)c1ccccc1Br	8.6%	/	-15.3%	11.2%[57 µM]	9.9%[59 µM]	/
